The record followed here is PMC13083723 (Patterns, 2026).

Among all 5,400 compounds or so, about 190 (3.5%) showed an effect of 50% or more. The list comes from a sample in which strong results are over-represented; it also holds similar structures and randomly drawn compounds.

The test relates to Vero-E6. The test is described as follows: primary screen, phospholipidosis by LipidTOX staining; higher = more effect of the substance. Conditions: 10 µM. The gist of the method:
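Drug-induced phospholipidosis detected with HCS LipidTOX Red reagent in Vero-E6 cells. Compounds tested at 10 μM, with amiodarone (10 μM) as positive control and DMSO (0.1 v/v %) as vehicle.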
In the case of `COc1ccc(-c2ccc3c(N4CCOCC4)nc(N4C[C@@H](C)O[C@@H](C)C4)nc3n2)cc1CO`, the result_ITMP was 1.47%.
For `Clc1ccc2c(c1)C(N1CCNCC1)=Nc1ccccc1O2`, the result_ITMP is given as 70%.
The value for `CCC(=O)O[C@H]1CCC2C3CCC4=CC(=O)CC[C@]4(C)C3CC[C@@]21C` (stereo partly shown) was 5.62%; that for `COc1cc(/C=C/C(=O)[O-])ccc1O` was -1.05%; that for `O=C([O-])CCCCCCCCC(=O)[O-]` was -5.98%.
The value for `CCCCc1oc2ccc(NS(C)(=O)=O)cc2c1C(=O)c1ccc(OCCCN(CCCC)CCCC)cc1` was 74.9%; that for `O[C@@H]1[C@H](O)[C@@H](CCl)O[C@H]1n1cnc2c(NC3CC4CCC3C4)ncnc21` (mixture of isomers) was -1.27%; that for `CN(c1nccc(=O)[nH]1)C1CCN(c2nc3ccccc3n2Cc2ccc(F)cc2)CC1` was 0.52%.
The value for `CC[C@]1(O)C[C@@H]2C[N@@](CCc3c([nH]c4ccccc34)[C@@](C(=O)OC)(c3cc4c(cc3OC)N(C)[C@H]3[C@@](O)(C(=O)OC)[C@H](OC(C)=O)[C@]5(CC)C=CCN6CC[C@]43[C@@H]65)C2)C1` was 8.57%.
As to `CS(=O)(=O)c1ccc(-c2cn3ccccc3n2)cc1`, the result_ITMP turned out to be -2.12%.
The figure for `CCN1CCN(Cc2ccc(Nc3ncc(F)c(-c4cc(F)c5nc(C)n(C(C)C)c5c4)n3)nc2)CC1` is 76.7%.
The figure for `CN1[C@@H]2CC[C@H]1C[C@@H](OC(=O)N1Cc3ccccc3NC1=O)C2` is -1.56%; for `COc1ccc(CCN(C)CCCOc2ccc(S(=O)(=O)c3c(C(C)C)c4ccccc4n3C)cc2)cc1OC` it is 84.7%; for `c1ccc(CCCN2CCN(CCOC(c3ccccc3)c3ccccc3)CC2)cc1` it is 15%.
The figure for `O=c1[n-]c(=O)n(Cl)c(=O)n1Cl` is -11.2%.
Consider `O=C(O)c1ccc2[nH]cc(CCCCN3CC=C(c4ccccc4)CC3)c2c1`, for which the result_ITMP is recorded as -12.5%.
The figure for `O=C1Nc2ccc(Cl)c3c2C1(CCCCN1CC=C(c2ccc(Cl)cc2)CC1)CCC3` (stereo not shown) is 70.2%.
The figure for `CN1CCN(c2nc3ccccc3nc2Cl)CC1` is 5.5%; for `CN1CCN(C2=Nc3ccccc3Sc3ccc(Cl)cc32)CC1` it is 26.7%.
As for `CC[C@H]1[C@@H](O)C2C3CC[C@H]([C@H](C)CCC(=O)O)[C@@]3(C)CCC2[C@@]2(C)CC[C@@H](O)C[C@@H]12` (stereo partly shown), the result_ITMP was determined as -3.95%.
The figure for `CN(C)CCCN1c2ccccc2CCc2ccc(Cl)cc21` is 47.3%; for `COc1cccc(Nc2ncnn3ccc(CN4CC[C@@H](N)[C@H](O)C4)c23)c1` it is 59%; for `C=CCN1CC[C@@]2(C)c3cc(O)ccc3C[C@H]1[C@H]2C` it is -0.02%.
Regarding `Cn1nnnc1SCC1=C(C(=O)[O-])N2C(=O)[C@@H](NC(=O)[C@H](O)c3ccccc3)[C@H]2SC1`, the result_ITMP is reported as -1.4%.
The figure for `CN(C)CCC=C1c2ccccc2CCc2ccccc21` is 39.7%; for `CC(C)N(C[C@H]1O[C@@H](n2cnc3c(N)ncnc32)[C@H](O)[C@@H]1O)C1CC(CCc2nc3cc(C(C)(C)C)ccc3[nH]2)C1` (stereo partly shown) it is -3.75%.
`CCCCCCCCCCC(=O)O[C@H]1CC[C@H]2[C@@H]3CCC4=CC(=O)CC[C@]4(C)[C@H]3CC[C@]12C`: the result_ITMP is 0.88%.
The value for `C[C@H]1[C@H](C)CC[C@]2(C(=O)O)CC[C@]3(C)C(=CC[C@@H]4[C@@]5(C)C[C@@H](O)[C@H](O)[C@@](C)(CO)[C@@H]5CC[C@]43C)[C@H]12` was -2.77%.
The figure for `OC[C@H]1O[C@@](CO)(O[C@H]2O[C@H](CO)[C@@H](O)[C@H](O)[C@H]2O)[C@@H](O)[C@@H]1O` is -5.71%; for `CC(C)c1ccc(C(=O)c2cccs2)c(SCCCCCCCCN(C)C)n1` it is 77%.
As for `CN1CC[C@@H]2CN3CCc4cccc(c43)[C@@H]2C1`, the result_ITMP is 5.83%.
The figure for `CCN(CC)CCCC(C)Nc1c2ccc(Cl)cc2nc2ccc(OC)cc12` (stereo not shown) is 110%; for `COc1cc2c(Nc3ccc(Br)cc3F)ncnc2cc1OCC1CCN(C)CC1` it is 105%; for `CCCC(=O)Nc1ncnc2c1ncn2C1O[C@@H]2COP(=O)([O-])O[C@H]2[C@H]1OC(=O)CCC` (stereo partly shown) it is -5.79%.
The figure for `CCOC(=O)OC(C)OC(=O)C1N2C(=O)C(NC(=O)[C@H](N)c3ccccc3)C2SC1(C)C` (stereo partly shown) is -2.51%.
The figure for `CNC(=O)[C@@H](c1ccccc1)N1CCc2cc(OC)c(OC)cc2[C@@H]1CCc1ccc(C(F)(F)F)cc1` is 1.25%; for `c1cnc2c([O][Ga]([O]c3cccc4cccnc34)[O]c3cccc4cccnc34)cccc2c1` it is 5.3%; for `O=c1ccn([C@@H]2O[C@H](COP(=O)([O-])OP(=O)([O-])OP(=O)([O-])O)C(O)C2O)c(=O)[nH]1` (stereo partly shown) it is 0.02%.
In the case of `CN(C)CCOc1ccc(/C(=C(/CCCl)c2ccccc2)c2ccccc2)cc1`, the result_ITMP amounted to 20.4%.
The value for `C=CCN.ClCC1CO1` (stereo not shown) was -4.42%.
The figure for `CN1CCN(CCCN2c3ccccc3Sc3ccc(S(=O)(=O)N(C)C)cc32)CC1` is 50.3%; for `C[C@@H]1CC[C@H]2C(C)(C)[C@H]3C[C@@]12CC[C@@]3(C)O` it is 4.78%; for `CCN(CC)CCOc1ccccc1C(=O)CCc1ccccc1` it is 30.6%.
Regarding `CCCCC(CC)CCC(CC(C)C)OS(=O)(=O)[O-]` (stereo not shown), the result_ITMP is reported as -1.42%.
The value for `CC(=O)C(=O)[O-]` was -8.52%; that for `O=C(N[C@H]1CN2CCC1CC2)c1cc2cccc(Cl)c2s1` was 100%; that for `O=C(O)c1ccc(N[C@H]2O[C@H](CO)[C@@H](O)[C@H](O)[C@@H]2O)cc1` was -5.7%.
The figure for `O=C([O-])C(=O)[O-].[NH-][C@@H]1CCCC[C@H]1[NH-].[Pt+4]` is 22.9%; for `CC(C)[C@@H](C)/C=C/[C@@H](C)[C@H]1CC[C@H]2C3=CC=C4C[C@@H](O)CC[C@]4(C)[C@H]3CC[C@]12C` it is -5.48%.
The figure for `O=c1[nH]c2ccccc2c(=O)n1CCCN1CCN(c2ccccc2)CC1` is -3.31%; for `O=C(c1ccc(-c2ccc(Cl)cc2)o1)N(Cc1ccccn1)c1ccc(N2CCNCC2)cc1` it is 104%; for `CCS(=O)(=O)N1CCN(c2ccc(Nc3ncc(C(N)=O)c(NC4CC4)n3)cc2)CC1` it is 1.28%.
Consider `COc1ccc2c(C)nc(Nc3nc(=O)c(C)c(C)[nH]3)nc2c1`, for which the result_ITMP is 0.3%.
The value for `C=CCN1CCC23c4c5ccc(O)c4O[C@H]2C(=O)CC[C@@]3(O)[C@H]1C5` was -3.91%; that for `COc1cc(CCc2cc(NC(=O)c3ccc(N4C[C@@H](C)N[C@@H](C)C4)cc3)n[nH]2)cc(OC)c1` was 30.8%.
With `C[C@H](/C=C/[C@H](C)C(C)(C)O)[C@H]1CC[C@H]2/C(=C/C=C3C[C@@H](O)C[C@H](O)C3)CCC[C@]12C`, the result_ITMP was -0.26%.
The figure for `CCOC(=O)c1cc2ccc(O)cc2oc1=O` is -3.11%.
The value for `CN(C)CCCN1c2ccccc2CCc2ccccc21` was 23.6%; that for `CCCCOc1ccc(C(=O)CCN2CCCCC2)cc1` was 4.72%; that for `CCCCCCCC(=O)N[C@H](CN1CCCC1)[C@H](O)c1ccc2c(c1)OCCO2` was 51.9%.
The value for `COc1ccc2c(c1)c(C1=C(c3c[nH]c4ccccc34)C(=O)NC1=O)cn2CCCN(C)C` was 120%.
